# For some assays here: Measured potencies and affinities stand elsewhere.
# Columns and labels:
# Design in all cases: scale not given: direction of the effect not stated beside the values
# [1] = molecular target: Protein translocase subunit SecA (Escherichia coli (strain K12)) (UniProt P10408); assay: Assay to Identify E. coli SecA ATPase Inhibitors; assay type: functional; conditions: 30 µM
# [2] = molecular target: T1, Ubiquitin-activating enzyme e1, putative (Leishmania donovani (strain BPK282A1)) (UniProt E9BSI1); assay: Leishmania donovani Ubiquitin Activating Enzyme (LdE1); assay type: functional; conditions: 30 µM
# T1 sequence (whole entry): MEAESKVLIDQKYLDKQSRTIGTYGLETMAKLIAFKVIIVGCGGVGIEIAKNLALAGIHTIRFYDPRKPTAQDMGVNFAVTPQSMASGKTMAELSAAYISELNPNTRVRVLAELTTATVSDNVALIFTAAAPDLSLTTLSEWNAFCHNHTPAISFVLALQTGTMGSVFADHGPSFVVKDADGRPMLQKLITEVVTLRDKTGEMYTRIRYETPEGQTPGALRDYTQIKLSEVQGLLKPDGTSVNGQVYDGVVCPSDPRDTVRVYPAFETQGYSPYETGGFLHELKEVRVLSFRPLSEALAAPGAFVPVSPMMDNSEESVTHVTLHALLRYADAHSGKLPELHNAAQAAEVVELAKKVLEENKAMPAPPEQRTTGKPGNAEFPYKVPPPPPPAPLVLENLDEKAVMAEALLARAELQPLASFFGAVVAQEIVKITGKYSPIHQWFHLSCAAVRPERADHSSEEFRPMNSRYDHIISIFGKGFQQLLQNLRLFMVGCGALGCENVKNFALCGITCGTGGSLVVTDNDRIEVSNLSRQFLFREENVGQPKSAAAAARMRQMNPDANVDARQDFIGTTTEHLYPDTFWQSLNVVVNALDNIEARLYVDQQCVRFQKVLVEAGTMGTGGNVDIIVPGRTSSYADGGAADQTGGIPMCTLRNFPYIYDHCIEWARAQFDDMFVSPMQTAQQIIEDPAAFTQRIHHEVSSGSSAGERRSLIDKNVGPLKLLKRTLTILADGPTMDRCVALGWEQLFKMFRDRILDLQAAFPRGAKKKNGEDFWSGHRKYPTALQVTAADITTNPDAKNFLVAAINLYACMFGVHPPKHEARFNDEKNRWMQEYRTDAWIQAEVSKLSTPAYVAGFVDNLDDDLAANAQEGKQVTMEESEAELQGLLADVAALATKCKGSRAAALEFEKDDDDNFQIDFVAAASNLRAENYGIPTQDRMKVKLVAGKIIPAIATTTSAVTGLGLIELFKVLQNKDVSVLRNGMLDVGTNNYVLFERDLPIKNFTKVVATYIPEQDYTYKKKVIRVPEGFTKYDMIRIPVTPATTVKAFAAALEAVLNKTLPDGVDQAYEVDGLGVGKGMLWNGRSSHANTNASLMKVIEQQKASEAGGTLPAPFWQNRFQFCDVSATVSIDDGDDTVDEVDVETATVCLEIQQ
# [3] = molecular target: AMP-activated protein kinase, AMPK (Homo sapiens) (UniProt P54646+O43741+P54619+Q9UGJ0+Q9Y478+Q13131+Q9UGI9); assay: AMP-dependent Kinase enzyme assay. An in vitro enzyme assay that detects ADP turnover that is directly proportional to AMPK activity. This uses naive AMPK that is activated during the assay with MK-8722; assay type: functional; conditions: 30 µM
# [4] = molecular target: Sialic acid-binding Ig-like lectin 9 (Homo sapiens) (UniProt Q9Y336); assay: Hs-Siglec9 ALPHAscreen SOP 20170721; conditions: 10 µM
# Sialic acid-binding Ig-like lectin 9 (Homo sapiens), sequence (Q9Y336 whole entry): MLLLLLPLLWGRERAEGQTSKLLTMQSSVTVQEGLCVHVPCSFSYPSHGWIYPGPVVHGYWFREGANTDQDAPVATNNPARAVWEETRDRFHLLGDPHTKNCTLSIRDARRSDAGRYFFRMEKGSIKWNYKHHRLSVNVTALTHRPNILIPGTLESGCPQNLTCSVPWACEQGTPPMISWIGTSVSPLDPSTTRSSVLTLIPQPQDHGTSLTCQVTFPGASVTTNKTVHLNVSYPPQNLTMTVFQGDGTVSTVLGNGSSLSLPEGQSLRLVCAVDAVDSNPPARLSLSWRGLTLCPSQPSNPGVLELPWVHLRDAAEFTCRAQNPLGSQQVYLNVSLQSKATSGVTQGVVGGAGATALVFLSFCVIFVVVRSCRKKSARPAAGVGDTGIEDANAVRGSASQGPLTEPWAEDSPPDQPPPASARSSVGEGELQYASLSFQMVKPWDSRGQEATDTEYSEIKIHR
# [5] = test system: Trypanosoma cruzi; assay: Trypanosoma cruzi phosphomannomutase and mannose-1-phosphate guanylyltransferase assay; assay type: functional; conditions: 10 µM
# [6] = molecular target: T2, Arginase-2, mitochondrial (Homo sapiens) (UniProt P78540); assay: in vitro enzyme assay to detect the production of urea directly proportional to the activity of Arginase II; assay type: functional; conditions: 33.3 µM; further: in the data most compounds retested in dose-response had high values
# T2 sequence (whole entry): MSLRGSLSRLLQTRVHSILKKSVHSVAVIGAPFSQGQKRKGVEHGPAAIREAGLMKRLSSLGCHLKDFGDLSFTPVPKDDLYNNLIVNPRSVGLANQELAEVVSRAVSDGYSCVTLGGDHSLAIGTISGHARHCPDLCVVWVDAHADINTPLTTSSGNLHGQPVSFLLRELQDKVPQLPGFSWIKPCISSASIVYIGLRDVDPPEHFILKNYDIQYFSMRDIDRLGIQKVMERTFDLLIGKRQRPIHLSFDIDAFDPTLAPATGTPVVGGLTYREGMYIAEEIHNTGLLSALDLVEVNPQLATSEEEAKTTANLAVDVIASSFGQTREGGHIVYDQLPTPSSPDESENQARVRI
# [7] = molecular target: T3, Proteasome subunit beta (Trypanosoma cruzi) (UniProt O96673); assay: Trypanosoma cruzi proteasome chymotrypsin-like activity (TcProtChymo) assay.; further: in the data most compounds retested in dose-response had high values; assay type: functional; conditions: 9.37 µM
# T3 sequence (whole entry): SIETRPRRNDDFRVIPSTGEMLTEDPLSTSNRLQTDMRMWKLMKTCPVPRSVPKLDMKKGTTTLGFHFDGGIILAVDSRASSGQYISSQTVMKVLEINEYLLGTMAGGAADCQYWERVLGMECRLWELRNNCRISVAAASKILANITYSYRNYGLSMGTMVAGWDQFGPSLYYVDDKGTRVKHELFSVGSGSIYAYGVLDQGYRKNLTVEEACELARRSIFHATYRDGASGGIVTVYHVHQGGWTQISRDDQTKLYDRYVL
# [8] = species: Homo sapiens; assay: To identify inhibition of the IFN signalling (Jak-Stat) pathway via expression of an eGFP reporter gene under the control of an IFN-stimulated response element (ISRE) containing MxA promoter.; assay type: functional; conditions: 30 µM
# [9] = molecular target: T4, Tyrosyl-tRNA synthetase, putative (Trypanosoma cruzi (strain CL Brener)) (UniProt Q4DSP6); assay: Trypanosoma cruzi tyrosyl tRNA synthetase (TcYRS) _High Tyrosine SOP; assay type: functional; conditions: 30 µM; further: in the data most compounds retested in dose-response had high values
# T4 sequence (whole entry): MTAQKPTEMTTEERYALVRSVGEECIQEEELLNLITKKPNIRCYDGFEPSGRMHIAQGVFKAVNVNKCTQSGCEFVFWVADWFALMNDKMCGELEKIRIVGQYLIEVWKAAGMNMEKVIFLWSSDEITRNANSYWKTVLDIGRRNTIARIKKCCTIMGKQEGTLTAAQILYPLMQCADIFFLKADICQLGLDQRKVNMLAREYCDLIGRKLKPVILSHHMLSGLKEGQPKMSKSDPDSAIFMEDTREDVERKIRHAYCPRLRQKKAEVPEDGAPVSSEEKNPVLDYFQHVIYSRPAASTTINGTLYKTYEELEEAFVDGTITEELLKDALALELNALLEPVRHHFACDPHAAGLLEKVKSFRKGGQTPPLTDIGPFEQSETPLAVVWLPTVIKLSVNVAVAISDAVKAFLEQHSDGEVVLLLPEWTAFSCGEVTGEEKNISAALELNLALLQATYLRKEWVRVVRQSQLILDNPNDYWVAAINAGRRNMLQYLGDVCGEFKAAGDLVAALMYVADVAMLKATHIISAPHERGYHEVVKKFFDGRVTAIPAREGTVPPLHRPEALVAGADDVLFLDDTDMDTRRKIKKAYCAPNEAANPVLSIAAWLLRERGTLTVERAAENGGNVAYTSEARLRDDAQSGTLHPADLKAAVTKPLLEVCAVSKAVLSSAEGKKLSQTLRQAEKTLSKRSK
# [10] = molecular target: T4, Tyrosyl-tRNA synthetase, putative (Trypanosoma cruzi (strain CL Brener)); assay: Trypanosoma cruzi tyrosyl tRNA synthetase (TcYRS) SOP; assay type: functional; conditions: 30 µM
# [11] = molecular target: Chromo domain-containing protein 1 (Saccharomyces cerevisiae (strain ATCC 204508 / S288c) (Baker's yeast)) (UniProt P32657); assay: ScCHD-1 Enzyme Inhibition Assay; assay type: functional; conditions: 30 µM; further: in the data most compounds retested in dose-response had high values
# Chromo domain-containing protein 1 (Saccharomyces cerevisiae (strain ATCC 204508 / S288c) (Baker's yeast)), sequence (P32657 whole entry, the tested form may be a part): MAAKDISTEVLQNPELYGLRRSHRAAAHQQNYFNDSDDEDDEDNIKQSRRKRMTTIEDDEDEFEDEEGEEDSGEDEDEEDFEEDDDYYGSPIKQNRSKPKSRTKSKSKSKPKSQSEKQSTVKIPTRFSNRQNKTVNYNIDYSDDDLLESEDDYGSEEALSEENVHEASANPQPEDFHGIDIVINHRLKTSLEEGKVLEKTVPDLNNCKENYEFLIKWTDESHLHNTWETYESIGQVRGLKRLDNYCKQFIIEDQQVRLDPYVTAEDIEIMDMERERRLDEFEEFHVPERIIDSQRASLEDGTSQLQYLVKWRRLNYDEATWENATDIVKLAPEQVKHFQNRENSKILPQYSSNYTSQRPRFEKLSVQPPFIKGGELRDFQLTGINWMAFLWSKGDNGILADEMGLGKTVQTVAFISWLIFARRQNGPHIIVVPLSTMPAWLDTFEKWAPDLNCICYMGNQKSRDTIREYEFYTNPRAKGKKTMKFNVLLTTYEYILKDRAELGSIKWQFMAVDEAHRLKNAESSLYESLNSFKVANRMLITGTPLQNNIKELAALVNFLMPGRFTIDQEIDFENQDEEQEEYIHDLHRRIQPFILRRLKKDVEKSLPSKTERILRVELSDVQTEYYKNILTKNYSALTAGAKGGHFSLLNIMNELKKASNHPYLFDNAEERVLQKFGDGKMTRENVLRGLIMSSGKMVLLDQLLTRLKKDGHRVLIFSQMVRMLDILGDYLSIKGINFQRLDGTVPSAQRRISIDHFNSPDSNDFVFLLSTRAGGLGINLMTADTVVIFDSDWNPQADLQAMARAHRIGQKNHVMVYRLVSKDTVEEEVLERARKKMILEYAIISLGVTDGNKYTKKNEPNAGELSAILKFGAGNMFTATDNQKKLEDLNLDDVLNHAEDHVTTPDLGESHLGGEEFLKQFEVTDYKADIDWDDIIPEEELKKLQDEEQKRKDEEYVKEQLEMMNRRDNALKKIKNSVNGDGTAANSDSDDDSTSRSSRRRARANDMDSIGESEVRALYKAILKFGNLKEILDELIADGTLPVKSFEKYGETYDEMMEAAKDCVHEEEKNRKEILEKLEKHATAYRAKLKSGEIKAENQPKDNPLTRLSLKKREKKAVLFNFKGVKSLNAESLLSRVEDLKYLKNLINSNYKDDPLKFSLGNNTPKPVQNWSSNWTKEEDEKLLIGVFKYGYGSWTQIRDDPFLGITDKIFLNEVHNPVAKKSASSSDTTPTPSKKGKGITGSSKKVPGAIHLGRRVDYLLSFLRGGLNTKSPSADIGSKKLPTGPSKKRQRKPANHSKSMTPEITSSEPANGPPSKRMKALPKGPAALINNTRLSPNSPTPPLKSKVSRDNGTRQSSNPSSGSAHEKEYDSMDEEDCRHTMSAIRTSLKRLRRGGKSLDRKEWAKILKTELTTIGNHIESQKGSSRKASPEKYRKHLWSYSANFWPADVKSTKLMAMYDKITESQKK
# Protein translocase subunit SecA (Escherichia coli (strain K12)), sequence (P10408 whole entry): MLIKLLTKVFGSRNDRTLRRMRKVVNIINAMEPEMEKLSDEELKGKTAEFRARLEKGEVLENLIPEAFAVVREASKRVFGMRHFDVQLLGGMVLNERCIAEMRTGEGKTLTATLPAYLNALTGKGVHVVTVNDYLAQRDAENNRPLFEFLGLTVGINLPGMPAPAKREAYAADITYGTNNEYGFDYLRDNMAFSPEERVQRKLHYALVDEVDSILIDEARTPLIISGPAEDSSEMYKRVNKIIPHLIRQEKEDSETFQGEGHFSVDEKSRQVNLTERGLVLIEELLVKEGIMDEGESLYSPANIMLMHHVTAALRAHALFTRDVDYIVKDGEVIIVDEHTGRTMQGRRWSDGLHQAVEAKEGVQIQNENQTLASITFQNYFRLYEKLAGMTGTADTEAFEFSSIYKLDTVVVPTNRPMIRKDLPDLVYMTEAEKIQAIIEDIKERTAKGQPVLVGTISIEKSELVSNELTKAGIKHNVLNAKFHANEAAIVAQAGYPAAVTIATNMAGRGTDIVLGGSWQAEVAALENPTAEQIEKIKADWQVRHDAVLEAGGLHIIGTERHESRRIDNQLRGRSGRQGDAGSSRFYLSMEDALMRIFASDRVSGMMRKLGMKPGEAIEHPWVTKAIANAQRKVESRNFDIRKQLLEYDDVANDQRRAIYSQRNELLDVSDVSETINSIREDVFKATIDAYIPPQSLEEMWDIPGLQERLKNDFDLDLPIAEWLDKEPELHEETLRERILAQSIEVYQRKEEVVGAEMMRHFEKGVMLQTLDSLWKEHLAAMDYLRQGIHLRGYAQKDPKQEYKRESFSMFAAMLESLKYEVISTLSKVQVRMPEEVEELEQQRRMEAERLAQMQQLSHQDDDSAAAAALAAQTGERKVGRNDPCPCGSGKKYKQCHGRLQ
Compound,Percent Effect [1],Percent Effect [2],Percent Effect [3],Percent Effect [4],Percent Effect [5],Percent Effect [6],Percent Effect [7],Percent Effect [8],Percent Effect [9],Percent Effect [10],Percent Effect [11]
Fc1ccc(CNCC2OCCc3cn(CC4CC4)nc32)cc1 (configuration not stated),-3.44%,0%,12.4%,6.39%,2.05%,-4.78%,12.4%,9.33%,3.24%,7.69%,8.43%
CC(NC1CCN(CCS(C)(=O)=O)CC1)c1ccc(Cl)cc1 (configuration not stated),-1.94%,0%,-3.49%,0.142%,-5.02%,-0.476%,3.62%,21.6%,0.529%,7.32%,-2.22%
CN(Cc1cn2c(n1)CN(C1CCOC1)CC2)Cc1ccco1 (configuration not stated),0.0628%,5.33%,0.778%,1.26%,5.99%,-58.2%,16.1%,15.2%,6.25%,20%,-10.2%
Cc1ccc(OCCC(=O)NC2CCc3nc(C)cn3C2)cc1 (configuration not stated),-3.65%,5.26%,5.43%,5.54%,0.0974%,-4.73%,14.7%,15.1%,3.19%,10.4%,-1.61%
Cc1nc(CN2CCCC(N(C)Cc3nnsc3Cl)C2)no1 (configuration not stated),-5.44%,5.2%,0.941%,-5.57%,6.76%,-5.26%,2.99%,-2.55%,5.71%,7.06%,-13.5%
CC(C)Nc1nc(N2CCCC2)nc2c1CN(C(C)C)CC2,1.43%,-2.67%,-5.03%,21.2%,4.63%,-29.6%,14.7%,-15.2%,5.21%,-2.5%,-5.55%
COCc1cccc(NC(C)C(=O)N(C)Cc2cccc(F)c2)c1 (configuration not stated),-7.47%,-2.7%,-1.66%,-7.46%,-3.23%,-0.744%,6.44%,-12.8%,1.07%,1.24%,-5.78%
CC(C)c1ccsc1C(=O)N1CCCN(Cc2cscn2)CC1,-1.52%,2.6%,-0.162%,-7.44%,0.686%,-2.32%,19.8%,21.5%,18.1%,32.9%,-19.8%
CCS(=O)(=O)CC(=O)NC(c1ccccc1)C1CCCCC1 (configuration not stated),-6.35%,2.63%,9.57%,-0.679%,3.41%,-17.8%,21.6%,-15.8%,4.25%,7.79%,-3.43%
Cc1nc(C)n(CC2CCCN(Cc3nc(C)c(C)o3)C2)n1 (configuration not stated),-2.17%,21.6%,-13.9%,-7.46%,2.92%,-12.8%,17.7%,7.96%,1.48%,23.5%,-11%
CC(C)COC(C)C(=O)N1CCN(S(C)(=O)=O)CC1 (configuration not stated),-3.12%,8.22%,-1.38%,2.29%,3.53%,1.36%,8.34%,-1.94%,4.3%,20%,-4.42%
Cc1cc2n(n1)CC(CNCc1ccnc(-n3ccnc3C)c1)CN2 (configuration not stated),-2.38%,26.3%,-14.2%,-7.03%,7.52%,-4.98%,22.9%,4.37%,3.43%,17.1%,-13.8%
O=c1c2ccccc2nc2n1CCN(Cc1cccs1)CC2,-2.59%,20.3%,9.44%,0.538%,1.98%,-4.41%,17%,23.7%,5.38%,14.3%,-12.4%
CCn1cc2c(n1)CN(CC1CC1)CC2COCC1CC1 (configuration not stated),-2.46%,10.7%,4.51%,-3.73%,-1.77%,-5.36%,9.25%,-20.4%,5.32%,8.97%,-4.66%
Cc1ncsc1C(=O)NC1CCN(CC(=O)N(C)C(C)(C)C#N)CC1,-9.21%,7.89%,-2.06%,0.841%,-1.77%,1.08%,-2.45%,23.3%,1.48%,-1.24%,2.71%
NC(=O)C(CNC(=O)COCC(F)(F)F)Cc1ccc(F)cc1 (configuration not stated),-3.66%,5.26%,9.48%,-1.54%,0.292%,-5.92%,13.1%,-19.6%,2.13%,15.6%,-4.87%
c1cnc2c(c1)cc([C@H]1CCCO1)n2CCN1CCCCC1,4.1%,9.46%,12%,-7.44%,-7.91%,-0.232%,9.52%,7.5%,2.15%,3.9%,-12.4%
COCc1ccccc1NC(=O)[C@@H]1CCCN1C(=O)c1ccco1,-0.218%,9.72%,-5.33%,20.1%,2.82%,6.62%,12.8%,8.02%,1.05%,5.13%,-1.82%
Cc1cccc(-c2noc(CN3CCC(N4CCNC4=O)CC3)n2)c1,-6.31%,13%,4.11%,4.47%,0.374%,-1.78%,-2.2%,21.5%,7.77%,12.2%,-3.52%
Cc1ncc(-c2nc3cc(S(=O)(=O)N4CCCC4)ccc3n2C)cn1,-5.62%,5.48%,12.1%,-7.83%,0%,6.36%,2.13%,14.1%,6.45%,15%,-1.23%
CC(C)c1ncc2c(n1)CN(Cc1nc(-c3cccs3)no1)CC2,-1.45%,-10.8%,-21.1%,-6.68%,-3.99%,2.4%,2.33%,19.6%,13.9%,13.4%,8.9%
COC(=O)CCc1c(C)nn(-c2nc(C)cc(=O)[nH]2)c1C,2.99%,15.6%,14.8%,-8.75%,-3.06%,0.645%,4.87%,25.4%,7.41%,11.5%,-5.54%
